51 compounds from ChEMBL document CHEMBL3988442, “University of Dundee, Small-Polar-MMV Screening Library” (2021) can be followed below.

In the assay the test system is Leishmania donovani. Kind of assay: Leishmania intramacrophage assay. Type of assay: functional, organism-based. Also noted: scale not given: in the data most compounds retested in dose-response had high values.

The structures appear in SMILES notation. Screen size: about 69,000 compounds; about 1,000 (1.4%) showed an effect of 50% or more. Only a selection was taken, and strong results are over-represented in it overall.

Regarding `Cc1c[nH]c(CN(C)C(C(=O)O)c2c(F)cccc2OC(C)C)n1` (stereo unspecified), for the setting “30.3 µM, […]”, the “Percent Effect” value worked out at 12.35%.
On to `CC(O)CN1CCC(CNCc2ccccc2C(F)(F)F)CC1` (stereo unspecified), for which, for the setting “30 µM”, the “Percent Effect” value came out at 19.95%.
As to `CC(O)CN1CCC(CNCc2ccc(C#N)cc2)CC1` (stereo unspecified), the “Percent Effect” value (30.3 µM, […]) is -9.359%.
For `CC(O)CN1CCC(CNCc2cccc(OC(F)(F)F)c2)CC1` (stereo unspecified), where the note is “30 µM”, the “Percent Effect” value is listed as 66.17%.
Consider `CC(O)CN1CCC(CNCc2cccc(C(=O)N(C)C)c2)CC1` (stereo unspecified), for which, under “30.3 µM, […]”, the “Percent Effect” value was 15.32%.
In the case of `CC(O)CN1CCC(CNCc2ccc(OC(F)(F)F)cc2)CC1` (stereo unspecified), for the setting “30 µM”, the “Percent Effect” value is reported as 89.6%.
Regarding `CC(O)CN1CCC(CNCc2ccccc2OC(F)(F)F)CC1` (stereo unspecified), the “Percent Effect” value (30 µM, 30.03 µM) stood at 31.23%.
For the compound `CC(O)CN1CCC(CNCc2cccc(OC(C)C)c2)CC1` (stereo unspecified), the “Percent Effect” value (30 µM, 30.03 µM) was 57.47%.
Consider `CC(O)CN1CCC(CNCc2cccc(C(N)=O)c2)CC1` (stereo unspecified), for which the “Percent Effect” value (30 µM, 30.03 µM) was determined as 24.83%.
For the compound `CC(O)CN1CCC(CNCc2cccc(Cl)c2)CC1` (stereo unspecified), the “Percent Effect” value (30.3 µM, […]) came to 14.58%.
In the case of `CC(O)CN1CCC(CNCc2cccc(Br)c2)CC1` (stereo unspecified), the “Percent Effect” value (30 µM, 30.03 µM) is 61.22%.
In the case of `CC(O)CN1CCC(CNCc2ccc(S(C)(=O)=O)cc2)CC1` (stereo unspecified), the “Percent Effect” value (30 µM, 30.03 µM) is 29.6%.
Turning to `CC(O)CN1CCC(CNCc2cccc(C(F)(F)F)c2)CC1` (stereo unspecified), the “Percent Effect” value (30.3 µM, […]) amounted to 35.92%.
On to `COC(=O)c1cc(NCC(=O)NC(N)=O)cc(C(F)(F)F)c1`, for which, where the note is “30.3 µM, […]”, the “Percent Effect” value is on record as 10.64%.
In the case of `C(=C\c1ccccc1)/CNCC1CCc2nncn2C1` (stereo unspecified), for the setting “30.3 µM, […]”, the “Percent Effect” value is -5.474%.
The same measure, in the same setting: under `O=C(Nc1ccccc1F)NC1(CO)CCOCC1` stands 37.09%.
In the case of `Cc1nc(CN2C[C@@H]3CN(C(=O)c4ccnnc4)C[C@@H]3C2=O)cs1.O=C(O)C(F)(F)F`, the “Percent Effect” value (30 µM, 30.03 µM) is 13.66%.
Consider `CC(C)(C)n1ncc2c1CCCC2NCc1cccc2c1OCCO2` (stereo unspecified), for which, for the setting “30 µM”, the “Percent Effect” value worked out at 39.91%.
Consider `COc1c(CC2CC(C(=O)O)=NO2)c(Br)c2c(c1OC)OCO2` (stereo unspecified), for which, for the setting “30.3 µM, […]”, the “Percent Effect” value is listed as 9.318%.
Take `Cc1noc(CNC(=O)N2CCN(c3nc(C)c(C)s3)CC2)n1`: the “Percent Effect” value (30.3 µM, […]) is 0.7779%.
Consider `O=C(CN1CCOC(Cn2cccn2)C1)NCc1ccco1` (stereo unspecified), for which, where the note is “30 µM”, the “Percent Effect” value was determined as 30.39%.
On to `OC(CNC1CCOCC1)c1ccc(Cl)c(F)c1` (stereo unspecified), for which the “Percent Effect” value (30.3 µM, […]) was determined as 9.683%.
Turning to `CC(=O)N1CCCCC[C@@H]2[C@@H]1[C@H](c1cccc(F)c1)CN2C(=O)C1CC1`, the “Percent Effect” value (30.3 µM, […]) turned out to be 16.49%.
With `Cc1nc[nH]c1-c1nccn1CCN1CCOC1=O`, the “Percent Effect” value (30.3 µM, […]) was found to be 3.243%.
Consider `CC(C)C(=O)NCCNC(=O)C(C)OCC(F)(F)F` (stereo unspecified), for which the “Percent Effect” value (30.3 µM, […]) was 28.18%.
For the compound `CC(CC(=O)NCCNS(C)(=O)=O)C1CCCCC1` (stereo unspecified), for the setting “30.3 µM, […]”, the “Percent Effect” value came out at 12.79%.
As for `CCOC(C)C(=O)NCCNS(C)(=O)=O` (stereo unspecified), for the setting “30.3 µM, […]”, the “Percent Effect” value came out at 50.09%.
As for `CC(C)COC(C)C(=O)NCc1ccccc1` (stereo unspecified), the “Percent Effect” value (30 µM) worked out at 13.02%.
For `CC(C)COC(C)C(=O)NCCNS(C)(=O)=O` (stereo unspecified), the “Percent Effect” value (30.3 µM, […]) was 50.97%.
As for `CC(C)COC(C)C(=O)NCCNC(=O)C(C)C` (stereo unspecified), the “Percent Effect” value (30.3 µM, […]) is recorded as 43.81%.
`CCOCC(O)CN1CCN(C(=O)c2ccc(C)nc2)CC1` (stereo unspecified): the “Percent Effect” value (30 µM) was 29.83%.
As for `COc1ccc(Br)cc1CCC(=O)N1CCCC(O)C1` (stereo unspecified), the “Percent Effect” value (30.3 µM, […]) came out at 6.225%.
Consider `N#Cc1cccc(OCCN2CCCC(c3noc(C4CC4)n3)C2)c1` (stereo unspecified), for which the “Percent Effect” value (30.3 µM, […]) is recorded as 32.43%.
Take `COCC1CN(S(=O)(=O)c2cccs2)Cc2ncnn2C1` (stereo unspecified): where the note is “30.3 µM, […]”, the “Percent Effect” value is listed as 38.74%.
For the compound `Cc1ccccc1C(=O)Nc1cnn(CCN2CCOCC2)c1`, the “Percent Effect” value (30 µM) came to 17.38%.
Consider `CC(C)CS(=O)(=O)Nc1ccc2c(c1)OCC(C)(C)C(=O)N2C`, for which, where the note is “30.3 µM, […]”, the “Percent Effect” value is given as -17.18%.
For `CCN1CC(C(=O)NCc2cccc(SC)c2)CC1=O` (stereo unspecified), under “30.3 µM, […]”, the “Percent Effect” value is recorded as -29.4%.
On the same count and under the same terms, as for `CN(C)S(=O)(=O)c1ccc(CNC(=O)C2CC(=O)N(C(C)(C)C)C2)cc1` (stereo unspecified), the figure is 21.08%.
Consider `CSc1ccc(CNC(=O)C2CC(=O)N(C(C)(C)C)C2)cc1` (stereo unspecified), for which the “Percent Effect” value (30.3 µM, […]) was 55.18%.
Regarding `O=c1[nH]c(-c2ccc(Cl)cc2)nc2c1CCNC2`, the “Percent Effect” value (30.3 µM, […]) came to 20.84%.
On the same count and under the same terms, under `O=c1[nH]c(-c2ccc(F)c(F)c2)nc2c1CCNC2` stands 51.76%.
With `O=c1[nH]c(-c2ccc(F)cc2)nc2c1CCNC2`, the “Percent Effect” value (30.3 µM, […]) was 23.84%.
On the same count and under the same terms, under `Cc1nc(CN2C[C@@H]3CCCO[C@@H]3[C@H](NC(=O)CC3CC3)C2)cs1.O=C(O)C(F)(F)F` stands 13.13%; under `CC(=O)NCC(=O)N1CCC2(COCc3c(C)nc(N(C)C)nc32)C1` (stereo unspecified), 0.3657%.
As to `Cc1ccoc1C(=O)N1CC[C@H]2C[C@H](c3nnc(C4CC4)o3)O[C@@H]2C1`, the “Percent Effect” value (30.3 µM, […]) was determined as 7.701%.
On to `Cc1cc(C(=O)Cn2cnnc2[S+](C)[O-])cc(C)c1F` (stereo unspecified), for which, for the setting “30.3 µM, […]”, the “Percent Effect” value was found to be 9.03%.
As for `CCCc1nn(C2CCN(C3CC3)C2=O)c(=O)o1` (stereo unspecified), for the setting “30.3 µM, […]”, the “Percent Effect” value is -13.56%.
On the same count and under the same terms, as for `CCCc1nn(C2CCCN(C(C)C)C2=O)c(=O)o1` (stereo unspecified), the figure is -18.62%; as for `CCCc1nn(C2CCN(C(C)C)C2=O)c(=O)o1` (stereo unspecified), 51.41%; as for `CN1C(=O)C2(CCN(C(=O)c3ccccc3)CC2)c2cc(F)ccc21.Cl`, 50.2%.
The same measure, in the same setting: under `CC(=O)N1CCC2(CC1)C(=O)N(C)c1ccc(F)cc12` stands 29.57%.
